Assay outcomes as filed in PubChem.
In the library only some 4.3% were active in any assay of this set; here they are far more common.
NadD inh – inhibitors of S. aureus NadD, primary screen, biochemical, colorimetric, uHTS. inhibition, % at 20 µM. purified NadD enzyme, colorimetric absorbance read-out. 360,000 compounds, 0.78% hits. Nicotinate-nucleotide adenylyltransferase NadD (Staphylococcus aureus N315); in the data active = inhibition above about 26%
rCAG RNA binder – binders of r(CAG) RNA repeats, primary screen, biochemical, fluorescence; r(CAG) RNA repeat, TO-PRO-1 dye displacement fluorescence; inhibition, % at 3 µM; 370,000 compounds, 1.3% hits;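 active = inhibition above the plate cutoff, the mean of all test compounds on that plate plus 3 SD, cut at about 35% in these data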;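 note: higher means more dye released from RNA so lower well fluorescence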
FAS-TE inh – FAS thioesterase domain inhibitors, primary screen, biochemical, fluorescence intensity, uHTS. 360,000 compounds, 0.67% hits. inhibition, % at 15 µM. recombinant FAS-TE, OMFH fluorogenic substrate, fluorescence endpoint. AID 602261, 2012;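 active = compounds whose normalised, plate-corrected inhibition of enzyme fluorescence in the single-dose primary screen is 50% or more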
NR3A LBD binder – binders of NR3A ligand-binding domain, primary screen, biophysical, differential scanning fluorimetry, uHTS; 340,000 compounds, 2.5% hits; Tm shift relative to glycine control, % at 25 µM; NR3A LBD differential scanning fluorimetry, Tm shift; 0% = protein alone, 100% = glycine-bound protein; Glutamate receptor ionotropic, NMDA 3A (GRIN3A) ligand-binding domain;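 active = melting temperature shift of at least 10% of the positive control shift, at one fixed dose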
NadD inh conf – inhibitors of S. aureus NadD, confirmation, biochemical, colorimetric, single concentration; shares compounds with NadD inh; purified S. aureus NadD, colorimetric enzyme assay; inhibition, % at 20 µM; 2,000 compounds, 13% hits; in the data active = inhibition mostly above about 42%, no sharp cut-off; inactive = mostly below about 42%
Each line names hits and unclear results; the compound was inactive in the other large screens (follow-up assays come after a bar, where shown).

N=C1S/C(=C\c2ccc(-c3cccc(Cl)c3)o2)C(=O)N1c1nccs1	NadD inh 75.7 | NadD inh conf inactive
Cc1c(C(=O)OC/C(O)=C(\C#N)c2nc3ccccc3[nH]2)oc2ccc(Br)cc12	NadD inh 43 | NadD inh conf inactive
Cc1ccc(OCc2n[nH]c(=S)n2C2CCCCC2)cc1	none
Cc1[nH]c2c(ccc3ccccc32)c1C1C(CCN)C1(C)C (configuration not stated)	NadD inh 33 | NadD inh conf inactive
COc1ccc(S(=O)(=O)N2CCc3ccccc3C2)cc1C(=O)O	none
C/C(=N\Nc1ccc(S(=O)(=O)Nc2ccc(Cl)cc2)cc1[N+](=O)[O-])c1ccc(N2CCOCC2)cc1	none
Cn1c(=O)c2c(ncn2Cc2ccc(Cl)cc2)n(C)c1=O	none
COC(=O)[C@]12CCCCC=C1N(Cc1ccc(OC)cc1)C(=O)[C@@H]2CC(=O)NCc1ccccc1	none (no result: NadD inh, FAS-TE inh, NR3A LBD binder)
Cc1ccc(-c2c(C(=O)Nc3ccccc3C)c(C)[nH]c(=S)c2C#N)o1	NadD inh 31 | NadD inh conf inactive
COc1ccc(/C=N/NC(=O)c2nc(Cl)c(Cl)c(N)c2Cl)cc1COc1ccc(F)cc1F	NadD inh 53, NR3A LBD binder 10 | NadD inh conf inactive
[O-][n+]1ccccc1C(O)CSc1ccccc1 (configuration not stated)	none (no result: NadD inh, FAS-TE inh, NR3A LBD binder)
N#Cc1c(OCC(=O)c2ccccc2)nc2c(c1-c1ccco1)CCc1ccccc1-2	NadD inh 32 | NadD inh conf inactive
COc1ccc(-c2nnc(Nc3nc4c(OC)cccc4s3)o2)cc1	NadD inh 31 | NadD inh conf inactive
O=c1[nH]c(=O)n(Cc2ccco2)c2c1C(C(F)(F)F)(C(F)(F)F)N=C(CCc1ccccc1)N2	none
CCOC(=O)CNC(=O)N(C)[C@H]1C[C@H]2c3[nH]c4c(-c5ccccc5)cccc4c3CCN2C(=O)[C@H]1[C@H](C)O	none (no result: NadD inh, FAS-TE inh, NR3A LBD binder)
CCCc1cc2c(=O)c(-c3nc4ccccc4s3)c(COCC(=O)O)oc2cc1O	NadD inh 30, rCAG RNA binder 55 | NadD inh conf inactive
Cc1c(C(=O)NNC(=O)c2csc(N3CCOCC3)n2)oc2ccc(Br)cc12	NadD inh 32 (no result: NR3A LBD binder) | NadD inh conf inactive
COC(=O)C1CCCN(C(=O)C2CCN(S(=O)(=O)c3ccc([N+](=O)[O-])cc3)CC2)C1 (configuration not stated)	none (no result: NadD inh, FAS-TE inh, NR3A LBD binder)
Cc1c(-n2c(O)c(C3=c4ccccc4=NC3=O)sc2=S)c(=O)n(-c2ccccc2)n1C	none
CCc1ccc(C2=NNC(=Nc3cccc(S(=O)(=O)N(C)C)c3)SC2)cc1	NadD inh 34 | NadD inh conf inactive
COc1cc(OC)cc(C(=O)N/N=C/c2ccc(OC)c(COc3ccc4ccccc4c3)c2)c1	NadD inh 40 | NadD inh conf inactive
C/C(=N\Nc1ccc(S(=O)(=O)Nc2ccccc2)cc1[N+](=O)[O-])c1ccc(N2CCOCC2)cc1	NadD inh 42 | NadD inh conf inactive
FC(F)(F)c1cccc(N2CCN(C3=Nc4ccccc4Sc4ccccc43)CC2)c1	none (no result: NadD inh, FAS-TE inh, NR3A LBD binder)
O=[N+]([O-])c1ccc(O)c(-c2nc(-c3ccccc3)c(-c3cccs3)[nH]2)c1	NadD inh 34, NR3A LBD binder 30 | NadD inh conf inactive
Cc1nc(N2CCN(S(=O)(=O)c3ccccc3)CC2)c2cc(-c3ccccc3)sc2n1	NadD inh 41.4 | NadD inh conf inactive
CCc1cc(C(=O)Nc2nc(-c3ccccn3)cs2)sc1C	NadD inh 33 | NadD inh conf inactive
COc1cc(CNC(C)C)ccc1OCC(=O)Nc1cccc2ccccc12	none
Cc1ccc(-c2csc3nc[nH]c(=O)c23)c(C)c1	none
CCNc1ccc(Br)cc(C(=O)/C=C/c2ccc(Cl)cc2)c1=O	NadD inh 44.4 (no result: rCAG RNA binder) | NadD inh conf inactive
O=[N+]([O-])c1ccccc1/C=C/C=N/Nc1ccc(S(=O)(=O)Nc2ccc(Cl)cc2)cc1[N+](=O)[O-]	NadD inh 26, NR3A LBD binder 11 | NadD inh conf inactive
Cc1ccc(C(=O)C2CCN(CC(=O)N(C)C3CCCCC3)CC2)cc1	none (no result: NadD inh, FAS-TE inh, NR3A LBD binder)
COc1ccc(OC)c(S(=O)(=O)CC(=O)c2cc3ccc(OC)cc3oc2=O)c1	NadD inh 36 (no result: rCAG RNA binder) | NadD inh conf inactive
O=C(Nc1ccc(N2CCCC2)cc1)c1ccc([N+](=O)[O-])cc1Cl	NadD inh 36 | NadD inh conf inactive
Cc1cc(C)cc(CC(=O)N2CCC2(C)C(=O)NS(=O)(=O)c2ccccc2)c1 (configuration not stated)	none (no result: NR3A LBD binder)
O=C(Nc1ccc(F)cc1)Nc1ccc(Cl)cn1	none
CCN(c1ccc(OC)cc1)S(=O)(=O)c1nnc(NC(=O)COc2ccc(C)cc2)s1	none (no result: rCAG RNA binder)
O=C(N=c1ccn(-c2nc3ccccc3nc2NS(=O)(=O)c2ccccc2)cc1)c1ccccc1Cl	none
CCOC(=O)NCc1ccc2[nH]c(C)cc2c1	none
Cc1cc2cc(CNC(=S)Nc3ccc(OC(F)(F)F)cc3)ccc2[nH]1	NadD inh 32, NR3A LBD binder 12 | NadD inh conf inactive
COc1cc2oc(=O)cc(CN3CCN(c4ccccc4F)CC3)c2cc1Cl	NadD inh 39 (no result: NR3A LBD binder) | NadD inh conf inactive
Cc1ccc(C(C)(C)C)cc1S(=O)(=O)N1CCC(C(=O)N2CCN(c3ccc(O)cc3)CC2)CC1	NadD inh 67 | NadD inh conf inactive
CC(=O)c1cccc(CN2CCCC(C(=O)Nc3ccc(-c4ccco4)cc3)C2)c1 (configuration not stated)	NadD inh 32 | NadD inh conf inactive
O=c1c2c3nc4ccccc4nc3n(Cc3ccccc3)c2ncn1Cc1ccco1	NadD inh 39, rCAG RNA binder 37 | NadD inh conf inactive
CCc1nc2nc(C)c(NS(=O)(=O)c3ccc(Cl)cc3)c(=O)n2[nH]1	none
COCCn1c(-c2ccc(-c3ccc([N+](=O)[O-])cc3Br)o2)nc2c1c(=O)[nH]c(=O)n2CC(C)C	NadD inh 43.7 | NadD inh conf inactive
CCNC(=O)N(C)[C@H]1C[C@H]2c3[nH]c4c(-c5cccc(C)c5)cccc4c3CCN2C(=O)[C@H]1[C@H](C)O	none (no result: NadD inh, FAS-TE inh, NR3A LBD binder)
Clc1ccc(Cl)c2sc(N3CCCC3)nc12	none
COc1ccc(/C=N/NC(=O)c2nc(Cl)c(Cl)c(N)c2Cl)cc1COc1ccccc1F	NadD inh 30 | NadD inh conf inactive
CCOc1ccc(C(=O)Nc2nnc(NC(=S)Nc3ccccc3)s2)cc1	NadD inh 35, NR3A LBD binder 34 | NadD inh conf inactive
Cn1c(CNC(=O)c2ccc(Cl)c(Cl)c2)nnc1SCC(=O)Nc1sc2c(c1C#N)CCCC2	NadD inh 45 | NadD inh conf inactive
COC(=O)C1CN(C(=O)OC(C)(C)C)C2=C1C(=O)CC(C)(C(=O)OC(C)(C)C)C2 (configuration not stated)	none (no result: NadD inh, FAS-TE inh, NR3A LBD binder)
NC1=C(c2ccc([N+](=O)[O-])cc2)C(=O)CO1	none
CCCCn1c(NS(=O)(=O)c2ccccc2)c(S(=O)(=O)c2ccc(C)cc2)c2nc3ccccc3nc21	none
